Assay outcomes from PubChem.
VDR inh = Inhibitors of the vitamin D receptor (VDR): qHTS; Vitamin D3 receptor (Homo sapiens), P11473; VDR-SRC2-3 peptide fluorescence polarization, 2 h; Potency, µM, inactives show max response, negative = inhibition, actives largely listed as inhibitors; 400,000 tested, 0.93% active; AID 504847, 2011
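Two reagent solutions held at 4 deg C in the dark were dispensed, compounds pinned at 23 nl, and the mixture incubated 2 h at room temperature. Read-out: fluorescence polarization of VDR–SRC2-3 peptide binding.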
TDP1 cell noCPT = qHTS for Inhibitors of human tyrosyl-DNA phosphodiesterase 1 (TDP1): qHTS in cells in absence of CPT; 420,000 tested, 15% active; DT40 Tdp1-/- hTDP1 cells, no CPT, ATP luminescence, 48 h; AID 686978, 2013; Potency, µM (top dose mostly 46.2 µM), for inactives: top-dose activity change, negative = growth inhibition, actives largely listed as inhibitors; note: nearly all actives have a fitted effect of over 55% in size
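Compound effects on proliferation are scored in DT40 Tdp1-/-;hTDP1 cells in the absence of CPT. ATP levels (CellTiter-Glo luminescence) are recorded after a ≥48 hr, 37 °C incubation.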
KAT2A inh = qHTS Assay for Inhibitors of GCN5L2; Potency, µM (highest dose often 58.9 µM), inactives show at the highest dose activity change, negative = inhibition, actives largely listed as inhibitors; GCN5L2 HAT assay, ThioGlo1 CoA-SH fluorescence; Histone acetyltransferase KAT2A (Homo sapiens), Q92830; 390,000 tested, 0.21% active
Target sequence (Q92830 whole entry, looked up): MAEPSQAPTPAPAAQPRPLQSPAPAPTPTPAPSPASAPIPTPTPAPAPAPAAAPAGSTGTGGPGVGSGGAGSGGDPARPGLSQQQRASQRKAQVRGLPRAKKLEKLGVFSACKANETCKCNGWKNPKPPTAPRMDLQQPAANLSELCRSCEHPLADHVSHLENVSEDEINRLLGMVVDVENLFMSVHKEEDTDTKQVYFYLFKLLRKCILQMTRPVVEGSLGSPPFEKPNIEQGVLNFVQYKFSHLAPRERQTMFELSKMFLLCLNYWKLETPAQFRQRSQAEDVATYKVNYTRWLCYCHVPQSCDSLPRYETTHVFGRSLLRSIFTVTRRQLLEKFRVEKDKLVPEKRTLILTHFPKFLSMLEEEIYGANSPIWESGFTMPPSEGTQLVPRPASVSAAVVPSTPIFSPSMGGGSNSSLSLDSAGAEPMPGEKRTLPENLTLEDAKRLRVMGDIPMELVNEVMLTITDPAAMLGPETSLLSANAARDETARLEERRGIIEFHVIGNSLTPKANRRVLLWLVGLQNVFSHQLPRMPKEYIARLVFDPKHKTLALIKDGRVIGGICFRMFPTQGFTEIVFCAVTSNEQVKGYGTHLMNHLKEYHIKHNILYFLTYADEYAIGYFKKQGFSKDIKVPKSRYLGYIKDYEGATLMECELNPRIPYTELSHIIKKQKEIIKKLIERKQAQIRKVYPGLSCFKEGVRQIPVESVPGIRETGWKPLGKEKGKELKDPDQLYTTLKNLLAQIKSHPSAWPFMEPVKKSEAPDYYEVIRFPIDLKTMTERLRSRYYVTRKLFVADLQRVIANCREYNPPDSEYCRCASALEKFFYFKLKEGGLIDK
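GCN5L2 (20nM final) in 50mM HEPES, 0.1mM EDTA pH 7.5, 0.01% Tween-20 was preincubated 15 min at room temperature with compound, then given ThioGlo1 (50uM), H3(1-25) peptide (75uM) and acetyl-CoA (70uM); CoA-thiol fluorescence (Ex340/Em540) was read at 0 and 20 min.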
PLK1 PBD block = qHTS for Inhibitors of PLK1-PDB (polo-like kinase 1 - polo-box domain): Primary Screen. Potency, µM, for the others: max response, negative = inhibition, most hits filed as inhibitors. AID 720504, 2013. Plk1 PBD binding of FITC phosphopeptide, fluorescence polarization. 360,000 tested, 2.8% active; note: series mostly up to about 57 µM; nearly all actives have a fitted effect of over 65% in size
TDP1 inh = qHTS Assay for Inhibitors of Tyrosyl-DNA Phosphodiesterase (TDP1); Tyrosyl-DNA phosphodiesterase 1 (Homo sapiens), Q9NUW8; recombinant TDP1, AlphaScreen DNA substrate cleavage; Potency, µM (highest dose often 130 µM), for inactives: at the highest dose activity change, negative = inhibition, hits mostly inhibitors; 350,000 tested, 0.28% active; note: nearly all actives have a fitted effect of over 40% in size
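Here, a 5' biotin and 3' phosphotyrosine-FITC DNA oligonucleotide reports Tdp1 activity: intact substrate bridges AlphaScreen beads, while cleavage leaves a 3' phosphate and drops signal. All incubations at room temperature.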
DT40 TDP1 CPT = qHTS for Inhibitors of human tyrosyl-DNA phosphodiesterase 1 (TDP1): qHTS in cells in presence of CPT; chicken DT40 Tdp1-/-;hTDP1 cells + 20 nM CPT, ATP luminescence, 48 h; Potency, µM (highest dose often 46.2 µM), inactives show top-dose activity change, negative = growth inhibition, usual class: inhibitors; 420,000 tested, 12% active; note: nearly all actives have a fitted effect of over 55% in size
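Chicken DT40 Tdp1-/- cells complemented with human TDP1, 400 cells/well, exposed to compounds plus 20 nM camptothecin for at least 48 h at 37 C; viability read as ATP content by CellTiter-Glo luminescence.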
* hit, by the source's call; ? = inconclusive; nt = not tested or not shown; [ ] = another dose, or the depositor's remark. An excerpt weighted towards active compounds, which were near 18% of everything screened. Calls come from the whole dose curve; as a rule, active = well fitted curve in the direction sought with a large enough effect; inconclusive = small, poorly fitted or top-dose-only effect, or another doubt; inactive = no such curve, though single readings can be large; an effect the other way counts as inactive or inconclusive. % is set by controls: 0 for no effect and ±100 for the full control effect; potency is the fitted concentration of half-maximal effect.

SMILES | VDR inh | TDP1 cell noCPT | KAT2A inh | PLK1 PBD block | TDP1 inh | DT40 TDP1 CPT
CCOc1cc2[nH]c(=O)n(CCCCC(=O)N3CCN(c4ccccc4)CC3)c(=O)c2cc1OCC | -1.7% | 5.17µM* | -5.1% | nt | 1.5% | ?
O=c1c2ccccc2nc(N2CCCC2)n1-c1ccccc1 | -2.5% | 14.6µM* | -11.0% | -10.1% | -1.3% | ?
COc1ccc(OC)c(CC(C)N)c1 (stereo not given) | nt | -15.7%[92.5 µM] | nt | nt | nt | -19.0%[92.5 µM]
CCc1ccc(C(=O)NN(C(=O)c2cc(C)cc(C)c2)C(C)(C)C)cc1 | nt | nt | nt | nt | 6.9% | nt
CC(CC(C#N)(c1ccccc1)c1ccccc1)N1CCOCC1 (stereo not given) | -0.5% | ? | nt | -9.0% | nt | 23.1µM*
Cc1ccc(NCc2cccn2-c2nnc(N3CCC(C(=O)NCc4ccc(OC(C)C)cc4)CC3)s2)cc1 | 9.5% | 18.4µM* | -11.7% | nt | 8.8% | ?
CCOc1ccc(NCc2cccn2-c2nnc(N3CCC(C(=O)NCc4ccc(C)cc4)CC3)s2)cc1 | -11.9% | 7.31µM* | -13.9% | nt | 4.9% | 9.2µM*
CC1CC(C)(O)CC(C(O)CC2CC(=O)NC(=O)C2)C1=O (stereo not given) | -9.6% | 0.184µM* | nt | -5.0% | nt | 0.184µM*
Cc1nnc2n1-c1ccc(Cl)cc1C(c1ccccc1Cl)=NC2 | -0.7% | -2.9% | -16.8% | nt | nt | -3.4%
C=CCn1nc(C(=O)N2CCOCC2)cc1-c1sc(NC(=O)c2ccccc2)nc1C | nt | 10.3µM* | nt | 4.1% | nt | 14.6µM*
CCCC(C)(COC(N)=O)COC(N)=O | 13.4% | -7.8% | -15.9% | nt | 4.2% | -12.3%
O=C(CCl)c1ccccc1 | nt | nt | nt | nt | 2.5% | nt
CN(C(=O)Cc1ccc(Cl)c(Cl)c1)C(CN1CCCC1)c1cccc(N=C=S)c1 (stereo not given) | -5.1% | 3.26µM* | 2.6% | nt | 15.8% | 5.17µM*
Fc1ccc(C2=CCN(C(c3cccs3)c3nnnn3CCc3ccccc3)CC2)cc1 (stereo not given) | -13.4% | ? | -1.1% | ? | 2.3% | ?
COc1ccc(CC(=O)Nc2ccc3c(C(F)(F)F)cc(=O)oc3c2)cc1OC | -0.1% | -15.8% | -2.8% | 4.0% | 3.4% | -14.9%
N/C(=N/[N+](=O)[O-])N1CCN(C(=O)Oc2ccc([N+](=O)[O-])cc2)CC1 | 3.1% | -14.0% | 13.6% | -10.4% | nt | -11.2%
C#CCOC(C(=O)OCCN(C)C)(c1ccccc1)c1ccccc1 | 14.6% | 11.9µM* | -6.9% | nt | nt | 21.1µM*
O=C(CCS(=O)(=O)c1ccccc1)Nc1nnc(-c2ccco2)o1 | -2.5% | ? | -18.1% | -16.2% | 3.0% | ?
Cc1cc(C)c(C(=O)CN2CCOCC2)c(C)c1 | 28.2µM* | -21.2% | -4.6% | -12.1% | 1.1% | -18.9%
COc1ncccc1C(=O)NCC(CC(=O)O)c1ccccc1 (stereo not given) | -1.3% | 1.8% | 0.4% | -9.4% | 0.0% | 3.3%
CSCCC(c1nnnn1C1CCCC1)N1CCC2(CC1)C(=O)NCN2c1ccccc1 (stereo not given) | nt | ? | nt | 1.8% | nt | ?
O=C(Nc1ccc(Cl)cc1)N1CC1 | 6.2% | 14.6µM* | nt | -5.4% | nt | 8.2µM*
